The panel holds about 83,000 compounds, 20% with a hit somewhere; the sample as a whole holds those more often.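 Single-dose data. Exposure time 48 hours. Values below 10 considered active.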 A number with no mark means an inactive call. Activity calls are given as the source filed them.
What was measured:
Test in all cases: NCI-60 one-dose screen, 48 h (100 = growth as untreated, 0 = no growth, -100 = all killed)
Conditions in all cases: 10 µM unless noted
HCT-15 colon = tested on: HCT-15 colon
HT29 colon = tested on: HT29 colon
SNB-75 CNS = tested on: SNB-75 CNS
SNB-19 CNS = tested on: SNB-19 CNS
U251 CNS = tested on: U251 CNS
PC-3 prostate = tested on: PC-3 prostate
SK-MEL-5 melanoma = tested on: SK-MEL-5 melanoma
UACC-62 melanoma = tested on: UACC-62 melanoma
LOX IMVI melanoma = tested on: LOX IMVI melanoma
SK-MEL-28 melanoma = tested on: SK-MEL-28 melanoma
SK-MEL-2 melanoma = tested on: SK-MEL-2 melanoma
EKVX NSCLC = tested on: EKVX NSCLC
SN12C renal = tested on: SN12C renal
UO-31 renal = tested on: UO-31 renal
TK-10 renal = tested on: TK-10 renal
ACHN renal = tested on: ACHN renal
CAKI-1 renal = tested on: CAKI-1 renal
CCRF-CEM leukemia = tested on: CCRF-CEM leukemia
MOLT-4 leukemia = tested on: MOLT-4 leukemia

SMILES | growth (HCT-15 colon) | growth (HT29 colon) | growth (SNB-75 CNS) | growth (SNB-19 CNS) | growth (U251 CNS) | growth (PC-3 prostate) | growth (SK-MEL-5 melanoma) | growth (UACC-62 melanoma) | growth (LOX IMVI melanoma) | growth (SK-MEL-28 melanoma) | growth (SK-MEL-2 melanoma) | growth (EKVX NSCLC) | growth (SN12C renal) | growth (UO-31 renal) | growth (TK-10 renal) | growth (ACHN renal) | growth (CAKI-1 renal) | growth (CCRF-CEM leukemia) | growth (MOLT-4 leukemia)
Cc1ccc(NC(=O)Cc2ccc(/C=C/C(=O)c3ncc[nH]3)cc2)cc1 | 11% | 9.43% (active) | 22.2% | 16.6% | 7.18% (active) | 53.3% | 73.9% | 66.2% | 10.9% | 86.9% | 109% | 82.4% | 13.5% | 39.5% | 78.4% | 73.1% | 61.1% | 4.85% (active) | 23.5%
CCCCC[n+]1ccc(SCC(=O)N(C)c2ccc(Oc3ccccc3)cc2)c2ccccc21 | 100% | 101% | 115% | 89.1% | 95.8% | 103% | 95.2% | 75.4% | 102% | 108% | 106% | 114% | 95.5% | 86.9% | 99.6% | 107% | 93.5% | 85% | 82%
CC(=O)c1cc2c(N)c(C(=O)Nc3cccc4ccncc34)sc2nc1C | 87.1% | 104% | 97.7% | 95.4% | 101% | 80.7% | 64.7% | 69.9% | 102% | 91.1% | 78% | 91.5% | 99.9% | 88.2% | 99% | 102% | 93.1% | 101% | 88.7%
Cc1nc(N)nc(N[C@@H](C)c2nc3cccc(NCc4ccc(C(=O)NO)cc4)c3c(=O)n2-c2ccccc2)n1 | 110% | 77.3% | 69.6% | 71.3% | 52.7% | 88% | 77.3% | 59.1% | 72.8% | 70% | 74.7% | 76.8% | 84.5% | 68.4% | 80.3% | 101% | 77.5% | 23.2% | 32.9%
CC1(C)CC(O)CCCCCCOc2c(CN)cccc2NC(=O)c2nc(cnc2N)-c2ccc(cc2)S1(=O)=O (configuration not stated) | -14.4% (active) | 9.7% (active) | 53.7% | 8.06% (active) | -26.6% (active) | 22.6% | -31.7% (active) | 41.3% | 13% | 43.4% | 25.4% | 86.2% | 20.1% | 27.8% | 34.7% | 24.7% | 18.1% | -8.71% (active) | 2.43% (active)
C#CCNC(=O)c1cccc2c1cc(C)n2-c1nc2c(c(NCc3ccccc3)n1)CCCC2 | -60.1% (active) | 0.876% (active) | 5.33% (active) | -24.9% (active) | -71.6% (active) | -18.2% (active) | -94.3% (active) | -60.6% (active) | -86.6% (active) | -6.03% (active) | -38% (active) | -30.4% (active) | -41.3% (active) | -63.8% (active) | -15% (active) | 3.27% (active) | 3.06% (active) | 5.3% (active) | -8.18% (active)
C=C1C(=O)O[C@H]2[C@H]1CC/C(CNC(=O)CCc1ccc(OC)cc1)=C\CC[C@@]1(C)O[C@@H]21 | 37.1% | 12.1% | 116% | 80.3% | 87.9% | 72.1% | 92.8% | 47.3% | 70.3% | 59.5% | 74.5% | 71.4% | 35.9% | 53% | 33.5% | 31.6% | 38.1% | 4.85% (active) | 67.8%
Cc1cc2nc3c4ccc(Br)cc4n(CCN(C)C)c3nc2cc1C | 1.66% (active) | 5.01% (active) | 16.7% | 23.5% | 15.1% | 12.8% | 4.17% (active) | 13.1% | -52.6% (active) | 42.4% | 8.78% (active) | 22.7% | 16.7% | -30.3% (active) | 22.2% | -7.69% (active) | 0.198% (active) | 12.7% | 3.31% (active)
COc1cc(C2=C(c3cn(C)c4ccccc34)COC2=O)cc(OC)c1OC | 5.39% (active) | 7.04% (active) | -31.3% (active) | 15.5% | 13.8% | 13.3% | 0.365% (active) | 12.6% | 2.86% (active) | 21.3% | 27.7% | 28.2% | 25% | 10.4% | 44.2% | 28% | 7.16% (active) | 8.87% (active) | 12.2%
CCCCCN1C=C/C(=C\C(=O)N(C)c2ccccc2Br)c2ccccc21 | 102% | 98.3% | 91.7% | 94.6% | 87.7% | 92.1% | 94.2% | 81.6% | 93.6% | 105% | 109% | 91.2% | 89.2% | 87.8% | 99.7% | 104% | 82.2% | 96% | 89.3%
COc1cc2c(=O)n(CCCN(C)C)c3c4cc5c(cc4ccc3c2cc1OC)OCO5 | 52.1% | 30.5% | 90.2% | 52.6% | 55.8% | 50.8% | 71% | 59.4% | 36.3% | 87.2% | 89% | 85% | 50.4% | 41.9% | 84.5% | 36.8% | 62% | 13.8% | -9.29% (active)
CC(=O)N1c2ccccc2NC2=C(C(=O)NC2(C)C)C1c1ccco1 (configuration not stated) | 93.1% | 92.5% | 73.5% | 81.2% | 96.5% | 54.6% | 64.6% | 66.5% | 86.4% | 75.2% | 84.2% | 95.8% | 99.1% | 85.2% | 98.4% | 107% | 90.3% | 80.6% | 96.5%
Cc1ccc(-n2cc(-c3ccccc3)c3c2N=NN2CCN=C32)cc1 | 101% | 110% | 72.1% | 92.2% | 99.1% | 86.4% | 99.1% | 82.3% | 97.7% | 109% | 103% | 87.5% | 96% | 74.5% | 141% | 105% | 68.7% | 101% | 97.3%

— PubChem BioAssay (NCI)
